The source of these data is PubChem BioAssay (NCI).

This is part of a sample that, as a whole, favours compounds with a hit. Of some 83,000 tested, about 20% had one in any assay.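 Single-concentration screen, 48 h exposure, 96-well plates. Endpoint: percent growth. Below 10 = active.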 A number with no mark means an inactive call. Active and inactive are the calls of the source.

Common to all, as to test: NCI-60 one-dose screen, 48 h (100 = growth as untreated, 0 = no growth, -100 = all killed)
Holding throughout (details): 10 µM unless noted

Assay [1] concerns SK-MEL-2 melanoma.
Assay [2] deals with EKVX NSCLC.
The test system of assay [3] is SN12C renal.
Assay [4] deals with UO-31 renal.
Assay [5] deals with TK-10 renal.
Assay [6] relates to ACHN renal.
Assay [7] deals with CAKI-1 renal.
In assay [8] the test system is A498 renal.
In assay [9] the test system is CCRF-CEM leukemia.
The test system of assay [10] is MOLT-4 leukemia.

As for `CNC(=O)c1cc(Oc2ccc3c(c2)sc2nc(-c4cc(OC)c(OC)c(OC)c4)cn23)ccn1`, the growth in assay [1] was 54.3%; in assay [2] it was 50.2%; in assay [3], 53.1%; in assay [4] it was 30.3%; in assay [5] it was 50.3%; in [6], 51.9%. The growth is 43.6% in assay [7], 53.7% in [8], 39.4% in assay [9] and 18.3% in [10].
On to `Fc1ccc(-c2nn(-c3ccccc3)cc2-c2nc3ccccc3o2)cc1`, for which the growth in assay [1] was 125%; in [2] it was 84%; in [3], 60.1%; in assay [4] it was 60.6%; in assay [5], 126%; in assay [6], 53.9%. Besides, the growth in assay [7] is 82.1%; in [8], 45.4%; in [9] it was 66.4%; in assay [10], 73.7%.
With `C[C@@H]1CCC[C@H]1CC(N)C(=O)O` (stereo not given in full), the growth is 132% in assay [1]; 98.4% in assay [2]; 114% in assay [3]; 99% in assay [4]; 130% in [5]; 99.5% in [6]. Also, the growth in assay [7] is -76.8% (active); in [8] it was 97.9%; in assay [9], 104%; in [10] it was 114%.
As to `O=C(CCCCCCN1CC(=O)N2[C@H](c3cc(Br)cs3)c3[nH]c4ccccc4c3C[C@H]2C1=O)NO`, the growth in assay [1] is 50%; in assay [2], 75.4%; in assay [3], 53.7%; in assay [4] it was 39.6%; in assay [5], 32%; in assay [6], 47.8%. Moreover, the growth was 43.7% in assay [7], 58.6% in assay [8], 23.9% in assay [9] and 9.39% (active) in assay [10].
Regarding `O=C(CSc1nc2sc3c(c2c(=O)n1-c1ccccc1)CCCCC3)N/N=C/c1ccc(F)cc1`, the growth in assay [1] is 91.9%; in assay [2], 80%; in assay [3] it was 16.3%; in [4], 88.2%; in assay [5], 69.1%; in [6], 26.8%. Moreover, the growth is -13.7% (active) in assay [7], 89.7% in assay [8], 46% in assay [9] and 67.1% in assay [10].
`O=[N+]([O-])C1C(c2ccccc2)C12c1ccccc1-c1ccccc12` (stereo not given): the growth is -1.42% (active) in assay [1]; 77.9% in [2]; 23% in assay [3]; 28.3% in assay [4]; 23.2% in [5]; 29.6% in assay [6]. Further, the growth in assay [7] is 34.6%; in assay [8] it was -12.8% (active); in assay [9] it was -12.1% (active); in assay [10], -17.1% (active).
Regarding `C#COc1cccc(Nc2ncnc3ncc(NC(=O)CCl)cc23)c1`, the growth in assay [1] is 24.5% [6.25 µM]; in [2], 57.1% [6.25 µM]; in [3] it was 3.98% [6.25 µM] (active); in [4], -68.1% [6.25 µM] (active); in assay [5], -24.2% [6.25 µM] (active); in [6], 7.63% [6.25 µM] (active). The growth was 36.4% [6.25 µM] in assay [7], 61.8% [6.25 µM] in assay [8], 23.2% [6.25 µM] in assay [9] and 50.4% [6.25 µM] in assay [10].
On to `CCOC(=O)c1[nH]c(=O)c2c(C)nc(-c3ccccc3)cc2c1O`, for which the growth was 84.8% in assay [1]; 98.8% in assay [2]; 88.8% in assay [3]; 90% in [4]; 178% in assay [5]; 110% in assay [6]. Besides, the growth was 109% in assay [7], 72.6% in assay [8], 91.8% in assay [9] and 98.1% in assay [10].
In the case of `O=S(=O)(Nc1ccc(Cl)cc1)c1ccc(-c2cnc(C3CC3)o2)cc1`, the growth was 39.8% in [1]; 47.9% in [2]; 36.4% in [3]; 41.5% in assay [4]; 54.2% in assay [5]; 35.4% in assay [6]. Besides, the growth is 31.6% in [7], 0.162% (active) in assay [8], 11.4% in [9] and 14.2% in assay [10].
Consider `COc1ccc(/C=N/C2=C(C#N)C(c3cccc(Cl)c3)c3c(ccc4ccccc34)O2)cc1` (stereo not given), for which the growth in assay [1] was 51.2%; in assay [2], 33.9%; in assay [3], 39.6%; in assay [4] it was 43%; in [5] it was 82%; in [6], 31%. Also, the growth in assay [7] is 20.3%; in [8] it was -4.91% (active); in [9] it was 16.9%; in assay [10], 21.8%.
As for `O=C1Nc2ccccc2[C@]12CC(c1ccccc1)=NN2`, the growth was 44.9% in assay [1]; 50.7% in assay [2]; 59.5% in assay [3]; 49.5% in assay [4]; 79.7% in assay [5]; 54.3% in assay [6]. For the same compound, the growth is 38.7% in assay [7], 60% in [8], 37.2% in assay [9] and 43.2% in assay [10].
On to `C=CCc1c2c(c(OC)c3ccoc13)C(=O)/C(=C/c1ccccc1OC)O2`, for which the growth in assay [1] is 58.4%; in assay [2], 60.6%; in assay [3], 62.1%; in assay [4], 65.7%; in assay [5] it was 52.9%; in assay [6], 59.3%. The growth in assay [7] was 38.4%; in [8], 46.2%; in assay [9], 37.5%; in assay [10] it was 45.8%.
Turning to `O=C(OCc1ccc2cccc(O)c2n1)N1CCN(C(=O)c2cc3cc(F)ccc3[nH]2)CC1`, the growth in assay [1] is -59.7% (active); in [2], -87.8% (active); in [3] it was -90.8% (active); in [4], -100% (active); in assay [5] it was -97.1% (active); in [6], -99.8% (active). In addition, the growth was -97.8% (active) in [7], 17.5% in [8], 3.76% (active) in [9] and -16.9% (active) in assay [10].
Regarding `Clc1ccc2c(c1)N(c1ncnc3ccc(-c4cnc5[nH]ncc5c4)cc13)CC2`, the growth in assay [1] was 48.3%; in assay [2] it was 16.8%; in assay [3], 19.5%; in [4], 4.18% (active); in assay [5], 13.9%; in assay [6], 13%. The growth is 11% in assay [7], -45.2% (active) in [8], 31.9% in assay [9] and 3.68% (active) in assay [10].
